# Screening results as filed in PubChem.
# Giardia kill: Giardia lamblia killing. 340,000 compounds, 0.15% hits. AID 540267. activity change, % at 7.66 µM, hits read low. Giardia lamblia trophozoite viability; in the data active means activity change below about -80%; inconclusive means between about -30% and that limit;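 further: parasites exposed to compound for two days anaerobically before the ATP read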
#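 Trophozoites 100 cells/well + cpd; 48 hrs, 37 deg C, anaerobic. ATPLite 1-Step added, 15-30 min RT, luminescence read (ATP-based viability).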
# Nrf2 block: Nrf2 pathway inhibition | 360,000 compounds, 2.1% hits | AID 504444 | Potency, µM (doses to about 46 µM), for the others: at the top dose activity change, negative = inhibition, hits mostly inhibitors | A549 ARE-Fluc reporter, luciferase luminescence, 18-24 h; further: potency means the concentration at half of the fitted maximal effect; nearly all actives have a fitted effect of over 60% in size
#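 In this cell-based qHTS, ARE-driven firefly luciferase in A549 cells reports Nrf2 activity; the luminescent signal after BugLite lysis is the measured value, with a prior CellTiter-Fluor read for cell health.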
# PI4K2A inh: PI4K2A (human) kinase inhibition. Q9BTU6. activity change, negative = inhibition, % at 76.9 µM. AID 1346378. 420,000 compounds, 0.13% hits. purified PI4K2A, ADP-Glo luminescence, 1 h; active compounds read low; in the data active means activity change below about -50%; inconclusive means mostly about -30% to -49%;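 further: -100% = wells without enzyme as full effect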
# Target sequence (Q9BTU6 whole entry, looked up): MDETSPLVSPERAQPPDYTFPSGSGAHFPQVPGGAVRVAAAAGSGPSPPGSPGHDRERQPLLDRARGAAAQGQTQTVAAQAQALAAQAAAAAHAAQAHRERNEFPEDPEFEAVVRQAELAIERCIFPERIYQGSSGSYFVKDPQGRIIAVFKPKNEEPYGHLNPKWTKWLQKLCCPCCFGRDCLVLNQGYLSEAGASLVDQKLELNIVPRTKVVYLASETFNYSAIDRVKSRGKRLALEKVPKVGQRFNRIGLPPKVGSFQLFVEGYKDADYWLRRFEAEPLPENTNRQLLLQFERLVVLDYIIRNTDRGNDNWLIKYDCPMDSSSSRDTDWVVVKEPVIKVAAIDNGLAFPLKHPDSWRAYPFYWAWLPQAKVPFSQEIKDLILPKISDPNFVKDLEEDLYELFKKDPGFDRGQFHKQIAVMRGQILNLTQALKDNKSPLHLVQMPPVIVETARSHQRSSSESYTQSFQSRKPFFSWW
#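 Compounds are screened against recombinant PI4K2A using PI as substrate and ATP, the latter dispensed at 300 microM. Reactions run one hour at ambient temperature before ADP-Glo detection; full inhibition defined by wells lacking enzyme.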
# KB-3-1 tox: kills parental KB-3-1 adenocarcinoma cells; KB-3-1 viability, CellTiter-Glo ATP luminescence, 72 h; Potency, µM (titrated, usually from 46.1 µM), usual class: cytotoxic; 400,000 compounds, 1.4% hits; AID 1347075; further: potency means the concentration at half of the fitted maximal effect; nearly all actives have a fitted effect of over 60% in size
#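 72 h, 37 °C compound treatment of KB-3-1 parental cells; CellTiter-Glo added, 10 min, luminescence read. Data corrected against DMSO-only plates and normalized before curve fitting.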
# KB-V1 cytotox: KB-V1 MDR subline cytotoxicity. KB-V1 MDR cells viability, CellTiter-Glo, 72 h. Potency, µM (top dose mostly 46.1 µM), usual class: cytotoxic. 400,000 compounds, 3.4% hits. AID 1347076; further: potency means the concentration at half of the fitted maximal effect; nearly all actives have a fitted effect of over 60% in size
#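 Cells of the MDR subline KB-V1 are plated, dosed with compound at multiple concentrations, and incubated 72 h at 37 degrees C; CellTiter-Glo is then added and luminescence read after 10 min.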
# A549 tox-1: counter-screen for Nrf2 inhibitors: cytotoxicity in A549 cells | 390,000 compounds, 0.16% hits | AID 504648 | Potency, µM (top dose mostly 46 µM), for the others: at the top dose activity change, negative = cytotoxicity, most hits filed as inhibitors | A549 ARE-Fluc cells, CellTiter-Fluor viability, 18-24 h; further: potency means the concentration at half of the fitted maximal effect
#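 A549 ARE_Fluc cells in 5% FBS OPTI-MEM were exposed to compounds in concentration-response for 18-24 h at 37 deg C. Viability was read by CellTiter-Fluor fluorescence (Ex 405/Em 525) after 30 min, before the luciferase read.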
# FLuc enzyme inh: counter-screen for Nrf2 inhibitors: firefly luciferase enzyme inhibition; 1,400 compounds, 4% hits; Potency, µM (series often up to 57.5 µM), for inactives: at the highest dose activity change, negative = inhibition, actives largely listed as inhibitors; AID 720522; purified firefly luciferase, luminescence inhibition; shares compounds with Nrf2 block; further: potency means the concentration at half of the fitted maximal effect; nearly all actives have a fitted effect of over 65% in size
# A549 tox-2: counter-screen for Nrf2 inhibitors: cytotoxicity in A549 ARE cells; shares compounds with Nrf2 block; A549 ARE-Fluc cells, cytotoxicity counterscreen; Potency, µM (series often up to 46.1 µM), for inactives: top-dose activity change, negative = cytotoxicity, usual class: inhibitors; 1,400 compounds, 2% hits;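 further: potency means the concentration at half of the fitted maximal effect; cells exposed to compounds for 18 to 24 hours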
# Nrf2 ARE inh: reduces Nrf2 ARE reporter signal in A549 cells. shares compounds with Nrf2 block. A549 ARE-firefly luciferase reporter, luminescence. Potency, µM (titrated, usually from 46.1 µM), for the others: at the top dose activity change, negative = inhibition, actives largely listed as inhibitors. 1,400 compounds, 74% hits; further: potency means the concentration at half of the fitted maximal effect; nearly all actives have a fitted effect of over 65% in size
# The depositor's hits bear a star; i = inactive; ? = inconclusive; . = not tested or not shown; ! = not confirmed by another sample. Compounds with a hit are over-represented: about 5.7% of the library has one in this group of screens. Unless noted, the call rests on the fitted dose curve; in most records, active means well fitted curve in the direction sought with a large enough effect; inconclusive means small, poorly fitted or top-dose-only effect, or another doubt; inactive means no such curve, though single readings can be large; an effect the other way counts as inactive or inconclusive. Unless noted, on the % scale 0 is the no-effect control and ±100 the full control effect.
SMILES,Giardia kill,Nrf2 block,PI4K2A inh,KB-3-1 tox,KB-V1 cytotox,A549 tox-1,FLuc enzyme inh,A549 tox-2,Nrf2 ARE inh
CCCCCCn1c(=O)c(C(=O)Nc2ncccc2C)c(O)c2ccccc21,-1,8.2µM*,-1,?,?,-23%,0%,-14%,?
Cc1ccc(F)cc1NC(=O)c1ccc(Cn2nc(N3CCN(c4ccccc4)CC3)ccc2=O)o1,.,7.3µM*,-6,.,.,-5%,-14%,-17%,12µM*
Cc1ccc(-c2cc(C(F)F)n3ncc(C(=O)N4CCc5ccccc5C4)c3n2)cc1,-29,?,-2,i,?,-2%,.,.,.
CCN(CC)CCN1C(=O)CN=C(c2ccccc2F)c2cc(Cl)ccc21,.,.,2,.,.,.,.,.,.
C#CC1(O)CCC2C3CCC4=C/C(=N/OCC(=O)NCC(=O)NC(C(=O)O)C(C)C)CC[C@]4(C)C3CC[C@@]21C (stereo not given in full),-5,2.1µM*,-1,i,i,3%,1%,-6%,6.5µM*
C=CCC1(C(C)CC)C(=O)NC(=O)NC1=O (stereo not given),.,.,1,.,.,.,.,.,.
CC[C@@]1(O)C(=O)OCc2c1cc1n(c2=O)Cc2cc3c(N)cccc3nc2-1,-2,0.65µM*,-26,?,i,?,-9%,?,0.26µM*
COP(=O)(OC)C(C)NC(=O)OCc1ccccc1 (stereo not given),.,.,3,.,.,.,.,.,.
Cc1ccc(NC(=O)N(Cc2ccc3c(c2)OCO3)C2CCN(Cc3ccccc3)CC2)cc1Cl,.,-25%,-4,?,i,-12%,.,.,.
CCn1cc(C(=O)NCCc2ccc(OC)c(OC)c2)c(=O)c2cc(S(=O)(=O)N(C)C3CCCCC3)ccc21,.,?,-4,i,i,-19%,.,.,.
Cc1cc2ccccc2n1-c1ccc(C(=O)N2CCC(C(=O)NCc3ccc(Cl)cc3)CC2)s1,.,7.3µM*,-6,.,.,-15%,-1%,-20%,8.2µM*
O=C(Nc1ccccc1-c1ccc(Cl)cc1)c1cccnc1Cl,.,.,i,.,.,.,.,.,.
CCCCCn1c(=O)c(C(=O)Nc2cnccn2)c(O)c2ccccc21,-8,4.6µM*,12,?,16µM*,?,1%,?,5.8µM*
C[C@]12CC[C@H](O)C[C@H]1CC[C@@H]1[C@@H]2CC[C@]2(C)[C@@H](C3=CC(=O)OC3)CC[C@]12O,-1,0.26µM*,0,1.6µM*,1.5µM*,?,3%,?,0.21µM*
CC(=O)OC1CC(OC2C(O)CC(OC3C(O)CC(OC4CCC5(C)C(CCC6C5CC(O)C5(C)C(C7=CC(=O)OC7)CCC65O)C4)OC3C)OC2C)OC(C)C1OC1OC(CO)C(O)C(O)C1O (stereo not given),-5,0.13µM*,4,?,0.92µM*!,?,1%,?,0.16µM*
C[C@]12CCC3C(CC[C@H]4C[C@@H](O)CC[C@]34C)[C@H]1C=CC2=O (stereo not given in full),-17,?,7,?,?,-1%,.,.,.
CCCCCn1c(=O)c(C(=O)Nc2cc(C)ccn2)c(O)c2ccccc21,2,3%,2,i,?,-1%,.,.,.
CCCCn1c(=O)c(C(=O)Nc2ncccc2C)c(O)c2ccccc21,6,?,-2,?,?,-18%,.,.,.
CCOP(=O)(/C(C#N)=C(\C)O)c1ccccc1 (stereo not given),-10,10%,2,i,i,?,.,.,.
CN(N=O)c1cc(O)ccc1O,-19,-6%,-26,.,.,?,.,.,.
